Tau fibril FP: qHTS for Inhibitors of Tau Fibril Formation, Fluorescence Polarization; Microtubule-associated protein tau (Homo sapiens), P10636; K18 P301L tau heparin fibrillization, Alexa594 FP, 6 h; Potency, µM (series often up to 57.7 µM), without a hit: top-dose activity, negative = inhibition, actives largely listed as inhibitors; actives 0.39% (n = 280,000); note: nearly all actives have a fitted effect of over 55% in size
Target sequence (P10636 561-689 P618L limits assumed): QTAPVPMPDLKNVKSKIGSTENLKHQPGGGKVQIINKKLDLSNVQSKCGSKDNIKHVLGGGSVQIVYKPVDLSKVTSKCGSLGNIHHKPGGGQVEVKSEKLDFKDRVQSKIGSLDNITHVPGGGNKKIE
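Human K18 P301L fragment (15 uM unlabeled plus 0.24 uM Alexa 594-labeled) in 100 mM sodium acetate pH 7 with compound, aggregation induced by 20 uM heparin for 6 hr at 37 C. ThT (30 uM) added for 1 hr, then Alexa 594 FP read.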
Tau fluor counter: Counterscreen qHTS for Inhibitors of Tau Fibril Formation, Fluorescence Polarization. Potency, µM (top dose mostly 57.7 µM), inactives show at the top dose activity change, negative = decrease. AID 1463, 2008. actives 0.93% (n = 280,000). tau K18 P301L Alexa594 fluorescence, heparin fibrillization; note: nearly all actives have a fitted effect of over 55% in size
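Human tau K18 P301L (15 uM unlabeled, 0.24 uM Alexa 594-labeled) in 100 mM sodium acetate pH 7 with 20 uM heparin, 6 hr at 37 C. ThT 30 uM added, 1 hr ambient; Alexa 594 FP and total fluorescence read at 555/632 nm.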
Tau ThT inhib: qHTS for Inhibitors of Tau Fibril Formation, Thioflavin T Binding; Microtubule-associated protein tau (Homo sapiens), P10636; recombinant tau K18 P301L (four-repeat tau fragment), heparin-induced fibrillization, ThT fluorescence; Potency, µM (doses to about 57.4 µM), without a hit: at the top dose activity, negative = inhibition, hits mostly inhibitors; actives 2.1% (n = 270,000); note: nearly all actives have a fitted effect of over 55% in size
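Heparin-induced fibrillization of the P301L-mutant K18 repeat-domain fragment of human tau was followed by ThT binding in quantitative high-throughput format.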
Gal4-VP16 FLuc: VP16 counterscreen qHTS for inhibitors of ROR gamma transcriptional activity; Drosophila S2 Gal4-VP16 UAS-luciferase, luminescence, 20 h; Potency, µM (doses to about 53.6 µM), inactives show at the highest dose activity, negative = inhibition, actives largely listed as inhibitors; actives 3.5% (n = 310,000); AID 2546, 2010;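 note: Gal4-VP16 expression switched on by copper sulfate through the metallothionein promoter; nearly all actives have a fitted effect of over 50% in size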
RORg inh: qHTS for inhibitors of ROR gamma transcriptional activity; Nuclear receptor ROR-gamma (Mus musculus), P51450; Drosophila S2 Gal4-RORgamma UAS-luciferase reporter, 20 h; Potency, µM (top dose mostly 53.6 µM), for the others: top-dose activity change, negative = inhibition, most hits filed as inhibitors; actives 5.4% (n = 310,000); AID 2551, 2010; note: nearly all actives have a fitted effect of over 60% in size
Target sequence (P51450 whole entry, looked up, the tested form may be a part): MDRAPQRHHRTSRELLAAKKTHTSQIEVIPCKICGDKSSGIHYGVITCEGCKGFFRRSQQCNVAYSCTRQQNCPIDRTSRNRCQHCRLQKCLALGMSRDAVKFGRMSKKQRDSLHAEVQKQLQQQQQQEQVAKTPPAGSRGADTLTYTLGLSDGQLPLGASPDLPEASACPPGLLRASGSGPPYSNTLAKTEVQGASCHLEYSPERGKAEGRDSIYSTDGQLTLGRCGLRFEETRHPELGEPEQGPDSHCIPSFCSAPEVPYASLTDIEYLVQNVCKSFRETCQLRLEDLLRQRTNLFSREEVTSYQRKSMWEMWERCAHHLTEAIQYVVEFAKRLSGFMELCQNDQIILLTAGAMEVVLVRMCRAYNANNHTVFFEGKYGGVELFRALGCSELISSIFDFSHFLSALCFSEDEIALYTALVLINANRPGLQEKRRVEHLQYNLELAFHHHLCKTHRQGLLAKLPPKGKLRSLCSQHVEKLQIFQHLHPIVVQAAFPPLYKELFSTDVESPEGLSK
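Read-out: Photinus luciferase luminescence; inhibitors lower reporter signal. Insect Schneider cells with Gal4-ROR gamma fusion under metallothionein promoter, UAS reporter; 700 uM final copper sulfate induction, 20 hr, ambient temperature.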
Numbers without * were called inactive; ? = inconclusive; / = no result given; [ ] = remark or other dose. Sampled rows, rich in hits. Any-hit rate of the full collection: about 7.3%. Calls come from the whole dose curve; as a rule, active = well fitted curve in the direction sought with a large enough effect; inconclusive = small, poorly fitted or top-dose-only effect, or another doubt; inactive = no such curve, though single readings can be large; an effect the other way counts as inactive or inconclusive. % is set by controls: 0 for no effect and ±100 for the full control effect; potency is the fitted concentration of half-maximal effect.

SMILES	Tau fibril FP	Tau fluor counter	Tau ThT inhib	Gal4-VP16 FLuc	RORg inh
O=C(CSc1nc(Cc2ccccc2)nc2ccccc12)c1ccc2c(c1)OCCO2	-16.2%	?	-16.1%	?	6.31µM*
Cc1ccc(S(=O)(=O)N2CCOCC2)cc1C(=O)NCCN1C(=O)S/C(=C\c2ccccc2Cl)C1=O	-1.8%	-8.6%	-9.3%	-10.4%	?
COc1ccc(/C(C)=N/OCC(=O)N=Nc2c(O)[nH]c3ccc(Br)cc23)cc1	?	-18.1%	?	6.4%	-13.4%
CCCCOc1ccc(NC(=S)Nc2cc(C)nc(SCCCC)n2)cc1	0.1%	-14.4%	-7.7%	1µM*	1.41µM*
CC(=O)C(/C=N/c1cc(-c2ccc(C)cc2)nn1-c1ccccc1)=C(\C)O	6.3%	6.8%	9.4%	22.4µM*	?
COc1ccc(CCNC(=O)c2ccc3c(c2)N(Cc2ccc(F)cc2)CCS3)c(OC)c1	/	/	/	-4.0%	23.4%
COc1ccc(NC(=S)Nc2ccc(N)c([N+](=O)[O-])c2)cc1	2.6%	?	15.8µM*	?	2.2%
Cc1ccc(NC(=S)N2CCN(S(=O)(=O)c3ccccc3)CC2)cc1	/	/	/	6.0%	?
COc1ccccc1NC(=O)CCC(=O)OCc1ccc(Cl)cc1	-2.6%	-4.7%	2.3%	-6.7%	8.8%
Cc1cc(Nc2cccc(C(=O)O)c2)n2ncnc2n1	/	/	/	6.5%	-0.8%
COC(=O)c1ccccc1S(=O)(=O)N1CCc2nc(COc3ccccc3)c3c(c2C1)CO[C@@H](C)C3	-18.0%[11.6 µM]	-9.1%[11.6 µM]	-20.8%[11.5 µM]	/	/
CCCCn1c(-c2nn(C)c(C)c2Cl)n[nH]c1=S	0.2%	0.2%	-10.0%	?	3.16µM*
COC(=O)c1ccc(NC(=O)CSc2ncc3c(n2)-c2cc(Cl)ccc2N(Cc2ccccc2)S3(=O)=O)cc1	15.8µM*	?	8.2%	/	/
Cc1nc(NC(=O)c2cc3ccccc3o2)sc1C	/	/	/	?	10µM*
COCCNC(=S)N/N=C(\C)c1ccccc1F	-5.7%	0.2%	5.1%	20µM*	3.55µM*
Cc1nc2c(ccc3nc(NC(=O)C(c4ccccc4)c4ccccc4)sc32)s1	?	?	11.1%	5.01µM*	?
CCCCn1c(=N)n(CC(=O)C(C)(C)C)c2ccccc21	6.5%	-7.2%	-13.0%	?	5.01µM*
S=C(NCc1ccco1)N/N=C/c1ccccc1Cl	-2.7%	-13.0%	-0.7%	?	11.2µM*
CC1CCCN(C(=O)c2cc3c(=O)n(C)c4ccccc4c3s2)C1 (configuration not stated)	-0.9%	-10.5%	-9.6%	/	/
Oc1ccc2ccccc2c1C=NC1CCCCC1	?	?	25.1µM*	?	?
O=C(NC1=NCCS1)c1cccc2ccccc12	-1.8%	-9.1%	-8.4%	20.7%[10 µM]	11.2µM*
CC(C)C[C@@H](CC(=O)N[C@@H](CCCN)CC(=O)N[C@@H]1CCNC[C@H]1C(=O)N[C@H](CC(=O)N[C@@H](CCC(=O)O)CC(=O)O)Cc1c[nH]c2ccccc12)NC(=O)[C@@H]1CCCC[C@H]1N	2.3%	-8.3%	-12.4%	-4.6%	0.4%
O=C(NC(=S)Nc1ccc2c(c1)OCO2)c1ccccc1	-0.3%	-26.6%	?	?	4.47µM*
O=C(Nc1ccc(Cl)c(Cl)c1)Nc1nccs1	14.1µM*	?	?	1.4%	-1.2%
O=C(Nc1csc([N+](=O)[O-])c1)Nc1ccccc1Cl	-0.1%	25.1µM*[quencher]	/	-28.8%	31.3%
SMILES	Tau fibril FP	Tau fluor counter	Tau ThT inhib	Gal4-VP16 FLuc	RORg inh
COc1ccc(C(=O)On2c(-c3ccc(Br)cc3)nc3ccccc3c2=O)cc1	-4.9%	-7.5%	-16.7%	5.01µM*	7.08µM*
CSc1cccc(CN2CCCC(CNC(=O)c3ccco3)C2)c1 (configuration not stated)	/	/	/	2.5%	-16.5%
CCCC(=O)NC(c1ccc(Cl)cc1Cl)c1ccc2cccnc2c1O (configuration not stated)	/	/	/	2µM*	5.62µM*
CCOc1cc(CNc2ccc(O)cc2)ccc1OCc1ccc(Cl)cc1	-7.9%	14.1µM*[quencher]	15.8µM*	/	/
Cc1cccc(C)c1NC(=S)N/N=C/c1ccccc1C(=O)O	-10.5%	-8.8%	-4.4%	-15.6%	?
CC(NCc1ccc2c(c1)n(C)c(=O)n2C)c1ccccc1 (configuration not stated)	-3.0%	-1.1%	4.1%	/	/
CCOC(=O)CSc1nc2cc(C)ccc2cc1C#N	6.4%	-23.8%	?	10.1%	-18.4%
O=C(O)CCN1C(=O)/C(=C/c2ccc(-c3nc4ccccc4s3)o2)SC1=S	-5.0%	-25.5%	1.26µM*	-11.9%	23.4%
CCOC(=O)c1c(Nc2ccc(F)cc2)nnc(-c2ccccc2)c1-c1ccccc1	-1.7%	-14.0%	-12.1%	/	/
Cc1cccc(-n2c(C)nc3c(cnn3-c3ccc(F)cc3)c2=O)c1	-1.0%	-2.4%	-8.4%	7.08µM*	-39.3%
CC1CCN(C(c2ccccc2)c2nnnn2C(C)(C)C)CC1 (configuration not stated)	-7.3%	-7.9%	-3.7%	3.16µM*	?
CSCC[C@H](NC(=O)[C@@H]1CCCN1C(=O)CNC(=O)[C@H](CCCCN)NC(=O)[C@H](Cc1cnc[nH]1)NC(=O)[C@H](CO)NC(=O)[C@H](CC(C)C)NC(=O)[C@H](CCCNC(=N)N)NC(=O)[C@@H]1CCCN1C(=O)[C@H](CCCNC(=N)N)NC(=O)[C@H](CCC(N)=O)NC(=O)[C@H](CCCNC(=N)N)NC(=O)[C@H](CCCNC(=N)N)NC(=O)[C@H](Cc1ccccc1)NC(=O)[C@@H](N)CCCCN)C(=O)N1CCC[C@H]1C(=O)N[C@@H](Cc1ccccc1)C(=O)O	/	/	/	-1.0%	8.9%
Cc1ccc(C(=O)NNC(=O)CCCN2C(=O)/C(=C/c3ccccc3Cl)SC2=S)cc1	3.4%	-28.7%	?	3.16µM*	2.82µM*
CC(C)=CCC/C(C)=C/CO/N=C1/C[C@@H](O)[C@@H](O)[C@@H]2[C@@H]3C(=O)N(c4cccc(Oc5ccccc5)c4)C(=O)[C@H]3CC[C@H]12	-3.6%[11.6 µM]	-21.5%[11.6 µM]	-19.1%[11.5 µM]	-2.5%[10 µM]	13.1%[10 µM]
O=C(CC1(O)C(=O)N(CCc2ccccc2)c2ccc(Br)cc21)c1ccccc1O (configuration not stated)	1.0%	?	?	/	/
CC(C)C1Nc2ccc(S(N)(=O)=O)cc2C2C=CCC21 (configuration not stated)	?	?	20µM*	/	2.8%[0.365 µM]
NC(=O)c1ccc(NCC2CCCO2)c([N+](=O)[O-])c1 (configuration not stated)	/	/	/	-17.0%	-21.0%
COc1ccc(O[C@H]2C=C[C@@H](c3ccccc3)O[C@H]2CO/N=C(/C)CCC(=O)OC[C@@H]2O[C@H](C#Cc3ccccc3)C=C[C@@H]2Oc2ccc(C)cc2)cc1	-0.8%[11.6 µM]	-7.1%[11.6 µM]	-10.4%[11.5 µM]	2.2%[10 µM]	15.5%[10 µM]
COCC1=C2c3ccccc3[C@@H]3CNC(=O)C3(C(=O)OC)C[C@@H]2n2c(=O)n(-c3ccccc3)c(=O)n2C1 (some centres not stated)	1.6%	-1.6%	-4.2%	0.0%	0.0%
COc1ccccc1N1CCN(S(=O)(=O)c2c(C)nc3sccn3c2=O)CC1	-3.8%	-8.2%	-3.1%	/	/
O=C(Nc1ccccc1Oc1ccccc1)C1CCCC1	-13.9%	-7.0%	2.7%	-4.8%	13.3%
CN(C)c1ccc(-c2nc3cc(N)ccc3o2)cc1	/	/	/	7.08µM*	7.94µM*
Cc1cccc(OCc2n[nH]c(=S)n2-c2ccccc2)c1	6.4%	-5.8%	-8.3%	?	2.24µM*
c1ccc(Nc2ccccn2)nc1	-3.6%	-4.7%	4.6%	6.1%	-3.3%
Cc1cccc(NC(=O)N2CCC3(CC2)Oc2ccccc2C(=O)N3Cc2ccccc2F)c1C	-3.0%	1.8%	-0.7%	/	/
Cc1cc(C)c(C)c(N=Nc2nc3ccccc3n2C)c1C	-20.1%	?	8.91µM*	5.62µM*	2.24µM*
Cc1c(N=C/C=C2\N(C)c3ccccc3C2(C)C)c(=O)n(-c2ccccc2)n1C	3.4%	-5.7%	?	-1.7%	2.7%

Source: PubChem (National Center for Advancing Translational Sciences (NCATS))
